Measured values taken from the supplement of paper PMC11417369.
Over roughly 25,000 sequences, “ln(normalized median fluorescence intensity)” has its median near 7.1; the highest 2% begin near 10. The entries come from a sample that favours the highest values as a whole.

Tested on: PfSIP2 AP2 domain 1 (GST-tagged)
Experiment: gcPBM binding intensity (ln(normalized median fluorescence intensity)); higher = stronger DNA binding
Procedure, shortened: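 The highest Masliner-normalised natural-log median intensity across replicate spots of either probe orientation is reported as binding intensity. GST-tagged P. falciparum DNA-binding domains expressed in E. coli were applied for 1 h to an Agilent 4 × 180k array of primer-extended double-stranded 36-bp intergenic genomic probes plus negative controls, and bound protein was detected with Alexa488 anti-GST antibody and scanned at 488 nm.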

In order of rising “gcPBM binding intensity (ln)” value:
1. ATTATAAAAGAATTTTTTTTTATTTCATTAAAATAT [CACACA_negctrl_site1137]  6.57
2. AAGGAAAACAATAGGTGTACCAAACGTCCTAGGAAC [XGTACX_site5732]  6.7
3. GAAATAAAAAGAAATGCATGTAATTTTTTTTTTTTT [TGCATGCA_site928]  6.71
4. CGGACATACATAGGAACATGCAAAATTTTTTATTTT [TGCATGCA_site575]  6.78
5. CAATTAAACAATTAAACATGCAAAATGATATAATAA [TGCATGCA_site240]  6.79
6. AAAAATTTAATTATTTGTACATAAAATACATTTCTG [XGTACX_site791]  6.81
7. AAAATATAAAGTATTTGTACATAATATATTTTTAAA [XGTACX_site3494]  6.81
8. ATAATAAAAAAAATTAGTACATATATAAATATAAAT [XGTACX_site1937]  6.85
9. GAAAATAAAATAAATGCATGTAAATTTAATGTAATG [TGCATGCA_site996]  6.87
10. TTTATATATTTATTCACACATATAATATTCCGTCGT [CACACA_site6120]  6.88
11. AAAAAAAAATATAACAGTACATAAACATATGAATAT [XGTACX_site7093]  6.91
12. TTCAATAGTAAGTATACACACATATAAATAAATAAA [CACACA_site7295]  6.91
13. GTGTGAAACATAAACACACACAAAAAGAAAAAATAG [CACACA_site1227]  6.91
14. TTTTTTTTTTTTTTTGCATGTTGAAAATAAAATTAT [TGCATGCA_site86]  6.92
15. TATATTTGAAATATATGTACTTATAATACAGTTTAA [XGTACX_site8039]  6.94
16. AAATACATAACTTAAAATTTGTTCATATCTATACAT [TGCATGCA_negctrl_site249]  6.94
17. ATATAATAACATAACACACACATGTATTTATAGGTG [CACACA_site359]  6.97
18. CGCATATTTTATGTTTGTACTCATATGAATATCATA [XGTACX_site4717]  6.97
19. ATCACAAAATGGAATGTTCTATGATATATATGTATA [XGTACX_negctrl_site460]  7.02
20. AAAGAATTTGCATATACACACAAAAAAATAAATACA [CACACA_site4373]  7.03
21. CTATAATAACATAACACACACATGTATTTATAGGTG [CACACA_site6298]  7.05
22. CATCTCATATTTTGAAGTACTAAGAAAAGATATAAA [XGTACX_site6867]  7.07
23. TGATTATTATAATTTAGTACATAATATTTTATATAA [XGTACX_site6125]  7.07
24. TCATTAAAGGAAAAATGTACGTATAAATAAATATAT [XGTACX_site2587]  7.07
25. TTTTTTTTTAAGCAAAGGAAATCAAAATAAAAATAT [CACACA_negctrl_site719]  7.08
26. TATTCAAAAATATAAACAATGAAACAGTATAATATG [CACACA_negctrl_site1482]  7.09
27. TATCCCCTTGTCCATATTAATTGTGACATCATATAT [XGTACX_negctrl_site9]  7.09
28. ATATATTTTTTTTTTTGTACGTATATTTATATAATT [XGTACX_site8719]  7.1
29. AAAATTATACACACACGTACATATAAATAGAAATAT [XGTACX_site1753]  7.12
30. ATATTACTAATTAATGGTACACGTTATAATAAACTA [XGTACX_site7051]  7.12
31. AACATACGACAATACGCACACATATAAGTACATATT [CACACA_site8584]  7.13
32. AATAATGAATTGAAATGTACATATTTTTATTAATAC [XGTACX_site8899]  7.15
33. TAAAATATTATCTACGCACACATTAAAATAAAAAAA [CACACA_site3709]  7.17
34. ACAATATTTTTTTATAAACACACATATATATAAATA [CACACA_site9175]  7.18
35. AAAAAAAAAAAAAATACACACATATTTTATAGGGGA [CACACA_site3261]  7.19
36. AAGATAAAATTATGCACACATACGAATAATTTTAAA [CACACA_site1705]  7.24
37. TATGTATTAATGAGAACATGCAAAATAATAAACAAT [TGCATGCA_site362]  7.24
38. AATGTGTACGCACGCACACACAAAAAAATATATATA [CACACA_site2913]  7.24
39. CATATTTACTATCACACACACGATATATATAAATAT [CACACA_site1241]  7.25
40. GATGAGGACAAACACACACACATAAGTTGATACATA [CACACA_site3424]  7.27
41. TAATATGAAAAGTGTACACACGCACAGACAAAAAAA [CACACA_site5594]  7.33
42. TTATAAATATAATTTTGTACATATATATATATATAC [XGTACX_site5064]  7.39
43. ATTTAAGTAGTACATACACACACATATACAAAAAGA [CACACA_site9317]  7.39
44. ATTCCTTGGTTGTATAGTACTTTGGTTAAACATAAA [XGTACX_site6967]  7.4
45. TATATATTATACACGTGTACACATTATAACAATATA [XGTACX_site7799]  7.4
46. GTATATGAGAAAAAAAGTACATGCACAAAATGTATA [XGTACX_site6441]  7.42
47. GTTCTAATATATTGCACACGTAAAAATATAGGTAAT [CACACA_site886]  7.42
48. GTGTAATATGAAATGTGTACACACGCACACACAAAA [XGTACX_site6180]  7.6
49. GCAAAGCACAAATATGCATGTAGATATAGAATAATG [TGCATGCA_site382]  7.68
50. GCACATTTTTTTATCACACATATAATTACAATATAA [CACACA_site5585]  7.74
51. TTAATTAATTTTTCAGTGCAAATAAAAAATATTTAA  7.78
52. ATATTTAAAGAATAAGTGCAAAATGTAATTAATTTT [GTGCAC_site9901]  7.91
53. ATATGAAAGGTGTACACACGCACACCCAAAAAAATA [CACACA_site2911]  7.93
54. TTGATTTCATTTTAAGTGCATAACTAATATTATATA [GTGCAC_site9713]  8.07
55. TAGATTATTATACTAGTGCAAATTATTTAAGAAAAA  8.09
56. TTCATTTTATTTTAAGTGCATATTTTTATTTTTTTG  8.27
57. TCATTTTAATTAAAAGTGCAAAAAATAATATAACTA [GTGCAC_site9968]  8.31
58. TTCATATTCGATAAAGTGCATTAATTTTATTTATCA  8.36
59. TGATATAAAATTAAAGTGCAAAAAAAAAATAAAAAA  8.36
60. CATGAATATTTTAATGTGCACATTTATCATTATATG  8.69
61. ATTTTAAAAAGGATAGTGCAAATGTTAAAATAGGAC  8.74
62. GTATATAATTTATGTGCACACACTCCTATTTTTAGC [CACACA_site49]  8.89
63. ATTTAAAAGTTGGTAGTGCATTAAAAATAACAAAAA [GTGCAC_site9835]  8.96
64. ATATAAAATCAACAAAAAAAAAAAATATATATATAT [XGTACX_negctrl_site251]  9.03
65. TTCTATTTTTTAAAAGTGCATATTATAAATATATAT  9.04
66. TTATTAAATTCATAAGTGCATTTATGATTAATTTTT [GTGCAC_site9749]  9.08
67. GAAAATTTAAAAAGAGTGCATTATATGTTTGAATAT [GTGCAC_site9564]  9.18
68. ATATATATATATAAAGTGCAAAAATGAAAGTAAGAC [GTGCAC_site9850]  9.25
69. TATATATATATATAATGTACTTATATTTTTTTGAGG [XGTACX_site2638]  9.46
70. TGCTTTTCTTTTTGCACACTTATGCATATATATATA [CACACA_site2583]  9.5
71. TATATATATATATGTGGTACATAAAATTATTATTTT [XGTACX_site4554]  9.55
72. AAAAAAAAAAAAAAAGTGCATTAATAAATTTTAATA  9.57
73. AGGTTTTCTTAAATAGTGCATTATAACAAAAATAAA  9.66
74. ACATTAACATTGTTGGTGCAAAATTAATATGTTTTT [GTGCAC_site9673]  9.77
75. ATTCTAAATATCAGTGCACACATTTCTACGCAAAGT [CACACA_site474]  9.9
76. ATCATATTTATGTTGGTGCATTATGCATGGATTTTA [GTGCAC_site9795]  9.92
77. ATCATATTTATATTGGTGCATTATGCATGAAATTTA [GTGCAC_site9571]  9.94
78. TTTTATGCATGTGAAGTGCAAAATAAAAAATAAAAT [GTGCAC_site9612]  10.2
79. AGGATAAAAGTTATGGTGCATTAACCTATTTAAATA  10.2
80. ATACTTTTATTTTTGGTGCATATATCATGTAGACGT  10.2
81. ATCATATGTATGGTGGTGCATTATGCATGAATTTTA [GTGCAC_site9798]  10.2
82. TTTGAAAAGTATGAGGTGCAAAAAATGTAATGAAAT  10.2
83. AATTTGAAATATGTGGTGCAGTTATATAATATGTTT [GTGCAC_site9885]  10.3
84. TTTTATGTTTATGTGGTGCATGTTTTGAAGAAAATA [GTGCAC_site9616]  10.3
85. CATTTTCATTTTAAGGTGCATTAATATTTATTTTAA [GTGCAC_site9437]  10.4
86. AATATTCATATGCAGGTGCATTAATTTTTATTAATT  10.4
87. ATTATAAATATCAGTGCACACATTTCTACGCAAAGT [CACACA_site4420]  10.4
88. TAAAATATTTCAAAGGTGCAATGATAATTTAAGACG [GTGCAC_site9609]  10.4
89. GTTTGAATATATCAGGTGCATTTATAATTCATATGA  10.5
90. CTTATAAGAATACTAGTGCACATAATTTAACGAAAA  10.6
91. TAATATGAAATGTGTACACACGCACCCACAAAAAAA [CACACA_site8949]  10.7
92. AAAAATTAACAAAAGGTGCAAACAAATAGTGGTTTT [GTGCAC_site9998]  10.8
93. TTTTAAGGTGTGAAGGTGCAAAAAGGTAAATAGGAA  10.8
94. CTTTTTATTTAGGAGGTGCATGTAATACGGAACATA  10.9
95. TGTAATATGAAATGTGTACACACGCACCCACAAAAA [CACACA_site8948]  10.9
96. AGAATTAAAATAAAGGTGCATTTTTTTGTTTCATGT  11
97. ATTTAAAAAAGAAAGGTGCATTTCAATAATGTAAAA [GTGCAC_site9585]  11
98. CATAATTTAAAAAAGGTGCAAAATGGATAATATATA [GTGCAC_site9657]  11
99. CATGAGGTATAAAAGGTGCAAATTAATGAGAACATT  11.1
100. TTTTATTTAGGAGGTGCATGTAATACGGAACATAAT [TGCATGCA_site827]  11.2
